Test results reported in PubChem BioAssay.
Values without a mark were called inactive. The source made the active and inactive calls.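 Rule for the calls, unless noted: active = mean inhibition above 46.5%, the solvent-only control mean plus 3 SD; inactive = the rest.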

Legend:
[1] = tested on: transactivating tegument protein VP16 (Human herpesvirus 1); experiment: compounds suppressing VP16-driven luciferase signal – cell-based, luminescence, single concentration, counter-screen for SRC2 inhibitor project (AID 652007; in the data active = inhibition above about 36%); conditions: cell-based VP16 transactivation luciferase reporter, at 8.9 µM, stronger effect = higher value
[2] = target: Nuclear receptor coactivator 2 (Homo sapiens) (UniProt Q15596); experiment: inhibition of GAL4-SRC2 driven luciferase expression – cell-based, luminescence, HEK293, triplicate, confirmation (AID 652008); conditions: HEK293 GAL4-SRC2 luciferase reporter, at 8.9 µM, stronger effect = higher value;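 note: 0% = DMSO-treated cells and 100% = Gossypol at 36 µM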
Nuclear receptor coactivator 2 (Homo sapiens), sequence (Q15596 whole entry, looked up, the tested form may be a part): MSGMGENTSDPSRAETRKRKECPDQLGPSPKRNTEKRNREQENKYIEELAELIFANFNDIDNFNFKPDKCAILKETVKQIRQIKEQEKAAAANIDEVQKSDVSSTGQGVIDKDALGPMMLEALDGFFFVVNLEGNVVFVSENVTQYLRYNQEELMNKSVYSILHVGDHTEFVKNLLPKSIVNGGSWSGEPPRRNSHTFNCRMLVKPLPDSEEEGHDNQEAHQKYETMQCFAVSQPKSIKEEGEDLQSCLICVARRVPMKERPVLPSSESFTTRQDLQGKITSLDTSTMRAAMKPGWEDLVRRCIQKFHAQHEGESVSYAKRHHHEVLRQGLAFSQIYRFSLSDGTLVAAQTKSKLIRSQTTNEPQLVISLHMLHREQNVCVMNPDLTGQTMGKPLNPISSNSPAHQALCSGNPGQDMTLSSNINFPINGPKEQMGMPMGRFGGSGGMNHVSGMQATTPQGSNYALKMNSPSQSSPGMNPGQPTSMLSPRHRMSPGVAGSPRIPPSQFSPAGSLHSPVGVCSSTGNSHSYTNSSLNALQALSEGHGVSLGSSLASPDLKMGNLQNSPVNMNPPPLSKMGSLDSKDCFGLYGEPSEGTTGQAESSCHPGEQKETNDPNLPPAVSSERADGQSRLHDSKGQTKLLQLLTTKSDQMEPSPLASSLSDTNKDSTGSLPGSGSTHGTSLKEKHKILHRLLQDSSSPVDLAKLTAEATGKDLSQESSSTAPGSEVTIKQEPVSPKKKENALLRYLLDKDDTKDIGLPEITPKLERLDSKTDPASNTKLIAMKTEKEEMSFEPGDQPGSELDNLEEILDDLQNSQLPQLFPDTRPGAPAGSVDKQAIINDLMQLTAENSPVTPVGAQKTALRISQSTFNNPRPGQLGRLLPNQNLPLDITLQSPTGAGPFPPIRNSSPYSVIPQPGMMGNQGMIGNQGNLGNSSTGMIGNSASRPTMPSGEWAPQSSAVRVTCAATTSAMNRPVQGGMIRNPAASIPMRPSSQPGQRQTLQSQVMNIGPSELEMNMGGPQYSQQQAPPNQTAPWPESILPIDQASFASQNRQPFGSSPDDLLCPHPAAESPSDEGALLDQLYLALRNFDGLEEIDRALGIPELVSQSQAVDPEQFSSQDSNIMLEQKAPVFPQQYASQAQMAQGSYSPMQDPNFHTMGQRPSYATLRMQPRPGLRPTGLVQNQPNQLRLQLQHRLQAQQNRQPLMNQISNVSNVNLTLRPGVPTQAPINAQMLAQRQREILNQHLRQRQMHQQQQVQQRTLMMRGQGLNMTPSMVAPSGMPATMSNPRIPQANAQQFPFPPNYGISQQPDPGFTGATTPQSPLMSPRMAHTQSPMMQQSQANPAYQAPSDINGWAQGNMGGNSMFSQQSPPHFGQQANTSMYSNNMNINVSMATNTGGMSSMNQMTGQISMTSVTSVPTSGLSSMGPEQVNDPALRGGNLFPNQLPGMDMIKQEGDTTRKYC

Row | SMILES | inhibition [1] | inhibition [2]
1 | COc1ccc(C(=O)c2[nH]c(N)c(C(=O)NCCc3c[nH]c4ccccc34)c2-c2ccc(OC)c(OC)c2)cc1 | -9.46% | -4.51%
2 | CC(C(=O)NC(C)(C)C)N(C(=O)CS(=O)CC(=O)Nc1ccc(F)cc1)c1ccccc1F (centres undefined) | 2.18% | -14.3%
3 | C[C@@H]1CNCCN1c1ccc(N2CCN(Cc3ccccc3)[C@@H](C)C2)c(C#N)c1 | 15.5% | 17.3%
4 | CC(C)(C)c1ccc(SCCc2ccncc2)cc1 | -28.2% | -4.99%
5 | CC(Sc1nnc(CN2CCCC2)n1Cc1ccccc1)C(=O)Nc1ccc(F)cc1 (centres undefined) | 1.17% | -5.19%
6 | COc1ccc(/C=C2/SC(=S)N(CCCC(=O)N3CCN(C)CC3)C2=O)cc1 | 8.95% | 2.01%
7 | COc1ccc(S(=O)(=O)N2CCCCCC2)cc1C(=O)NCc1ccco1 | -3.91% | 1.95%
8 | CN1CCN(S(=O)(=O)c2ccc(N(C)Cc3cccc(F)c3)nc2)CC1 | -0.35% | -11.8%
9 | COc1cccc(NC(=O)Nc2nnc(N3C(C)CCCC3C)s2)c1 (centres undefined) | -51.2% | -7.93%
10 | O=C(O)C1(Nc2ccc(Br)cc2)CCCC1 | -19.4% | -11.7%
11 | O=C(CCc1nnc(C2CCCCC2)o1)N1CCC(Oc2cccnc2)CC1 | 1.02% | 4.42%
12 | O=C(O)COc1ccc(-c2nccc(-c3ccccn3)n2)cc1 | 20.4% | 79.1% (active)
13 | Cc1c(CCC(=O)NCCCC(=O)O)c(=O)oc2cc3oc4c(c3cc12)CCCC4 | 47.5% (active) | 65% (active)
14 | CC(C)COc1ccc(C(=S)N2CCCC2)cc1 | -1.55% | 40.6%
15 | CC(=C\c1ccccc1)/C=C1/SC(=S)N(CCCC(=O)O)C1=O | 78.9% (active) | 79.2% (active)
16 | COCCN(C(=O)Cc1ccc(S(=O)(=O)N2CCOCC2)s1)c1c(N)n(CC(C)C)c(=O)[nH]c1=O | 1.4% | -13.1%

Row | SMILES | inhibition [1] | inhibition [2]
17 | Cc1c(Cl)sn(-c2ccc(Cl)cc2)c1=O | 76.3% (active) | 93.4% (active)
18 | COCCn1c(-c2ccc(Br)cc2)csc1=Nc1cccnc1 | 10.4% | 20.4%
19 | CCOC(=O)C1=C(COC(=O)CCOc2cc(C)ccc2C)NC(=O)NC1C (centres undefined) | -6.92% | -29.2%
20 | CC(=O)Nc1ccc(Nc2nc(C)c([N+](=O)[O-])c(N(C)c3ccccc3)n2)cc1 | 32.4% | 49.2% (active)
21 | Cc1ccc(NS(=O)(=O)c2cccc(C(=O)NCCCN3CCCC3=O)c2)cc1 | -1.94% | 0.08%
22 | Nc1nonc1C(=O)NCCNCc1cc(Br)ccc1OCc1ccc(F)cc1 | 1.07% | 1.86%
23 | CCc1nnc(NC(=O)c2nc(S(=O)(=O)Cc3ccc(C)cc3)ncc2Cl)s1 | 48.1% (active) | 58.3% (active)
24 | CC(NC(=O)CCc1nnc(-c2ccc(-c3ccccc3)cc2)o1)c1nccs1 (centres undefined) | 17% | 58.5% (active)
25 | CC1=CC(C)(C)Nc2ccc(OC(=O)CN3C(=O)c4ccccc4C3=O)cc21 | -37.1% | 26.9%
26 | N#CCCN(C(=O)CCl)c1cccc(Cl)c1 | 28.7% | 62.8% (active)
27 | O=C(Nc1ccc2c(c1)OCCO2)c1ccc(Br)c(S(=O)(=O)N2CCOCC2)c1 | -39.8% | 45.5%
28 | CCOc1ccc(NS(=O)(=O)c2ccc(C(=O)NC3CCN(Cc4ccccc4)CC3)cc2)cc1 | -3.23% | 8.19%
29 | CCCNC(=O)c1ccc(N2CCC3(CC2)CC(c2cccc(Br)c2)=NO3)c([N+](=O)[O-])c1 | 8% | 7.7%
30 | C=C1C(=O)[C@@]23[C@H](O)C[C@@H]4C(C)(C)CC[C@H](O)[C@]4(C)[C@@H]2C[C@H](O)[C@@H]1[C@H]3O | 4.46% | 54% (active)
31 | COc1ccc2cc3cc(C(=O)Nc4ccc5c(c4)OCO5)oc3nc2c1 | -29.9% | -32%
32 | Cc1cc(C(=O)NNS(=O)(=O)c2cc(C(=O)O)ccc2Cl)c(C)n1-c1ccccc1 | 2.27% | 45.4%
